The text below walks through data of PubChem BioAssay.

The target of this test is Epidermal growth factor receptor (Homo sapiens) (UniProt P00533). As to the kind of experiment: compounds binding epidermal growth factor receptor – biochemical, small-molecule microarray, 635 nm fluorescence, primary screen (AID 1104).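 Note: score merges 667 nm emission intensity with spot signal to noise over triplicate slides.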 The conditions noted are these: EGFR binding, higher = more signal.
Sequence of Epidermal growth factor receptor (Homo sapiens) (P00533 whole entry, looked up): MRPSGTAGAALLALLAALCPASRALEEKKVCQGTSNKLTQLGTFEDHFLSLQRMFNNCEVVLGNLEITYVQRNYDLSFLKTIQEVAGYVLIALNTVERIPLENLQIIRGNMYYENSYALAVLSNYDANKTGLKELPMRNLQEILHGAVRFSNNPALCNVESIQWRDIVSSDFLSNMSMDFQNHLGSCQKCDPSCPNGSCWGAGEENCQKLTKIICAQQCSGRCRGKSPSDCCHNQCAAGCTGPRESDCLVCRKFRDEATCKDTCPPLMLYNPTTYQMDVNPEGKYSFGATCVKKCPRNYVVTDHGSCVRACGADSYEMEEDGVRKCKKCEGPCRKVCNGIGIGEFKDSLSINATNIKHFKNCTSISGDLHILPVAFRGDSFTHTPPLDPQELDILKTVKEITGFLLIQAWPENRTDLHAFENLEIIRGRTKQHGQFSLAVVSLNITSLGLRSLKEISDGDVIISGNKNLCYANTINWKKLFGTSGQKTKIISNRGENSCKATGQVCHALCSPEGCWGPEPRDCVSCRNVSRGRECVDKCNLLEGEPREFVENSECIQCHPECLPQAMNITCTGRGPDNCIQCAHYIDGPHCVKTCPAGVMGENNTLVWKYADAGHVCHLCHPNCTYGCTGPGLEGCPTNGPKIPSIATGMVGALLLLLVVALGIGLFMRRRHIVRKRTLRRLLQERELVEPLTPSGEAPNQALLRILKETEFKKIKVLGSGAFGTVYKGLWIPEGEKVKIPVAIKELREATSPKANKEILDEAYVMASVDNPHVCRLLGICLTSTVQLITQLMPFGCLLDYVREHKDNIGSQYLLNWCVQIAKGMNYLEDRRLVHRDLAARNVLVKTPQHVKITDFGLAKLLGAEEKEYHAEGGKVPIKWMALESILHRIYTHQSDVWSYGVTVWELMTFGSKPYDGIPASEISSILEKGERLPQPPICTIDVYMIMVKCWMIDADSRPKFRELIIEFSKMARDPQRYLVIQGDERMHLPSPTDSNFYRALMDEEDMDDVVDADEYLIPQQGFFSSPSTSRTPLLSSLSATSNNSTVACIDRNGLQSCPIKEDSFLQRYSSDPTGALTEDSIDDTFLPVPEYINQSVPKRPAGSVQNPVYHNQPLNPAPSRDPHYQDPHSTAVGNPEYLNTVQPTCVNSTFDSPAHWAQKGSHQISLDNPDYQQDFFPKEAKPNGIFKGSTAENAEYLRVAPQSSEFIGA
Compound `CN(C)C(=O)[C@]1(Cc2ccccc2CN=[N+]=[N-])N=C(c2ccc(OCCCO)cc2)O[C@@H]1c1ccccc1` registered a composite z-score of -0.19.
Under `Cc1ccc(S[C@]2(C(=O)O)CC(=O)N(C3CCCCC3)[C@@H]2c2ccc(CO)cc2I)cc1` stands -0.131.
The value for `CCOC(=O)C[C@H]1[C@H](OC(=O)c2cc3ccccc3oc2=O)[C@@H](NC(=O)CC(C)C)c2cc(OCCCO)ccc2N1C(=O)c1ccc2ccccc2n1` was 0.548; that for `CCOC(=O)C[C@H]1[C@H](OC(=O)c2ccc(-c3ccccc3)cc2)[C@@H](NC(=O)CC(C)C)c2cc(OCCCO)ccc2N1C(=O)c1ccc2ccccc2n1` was 0.239.
As for `CCOC(=O)C[C@H]1[C@H](OC(=O)c2ccc(C(=O)c3ccccc3)cc2)[C@@H](NC(=O)c2ccc3ccccc3n2)c2cc(OCCCO)ccc2N1C(=O)Cc1ccc(OC)cc1`, the composite z-score came out at 0.196.
In turn, `COc1ccc([Si](C)(C)[C@@H]2[C@@H](CC(=O)N(CCO)Cc3ccccc3)O[C@]3(C(=O)N(Cc4cccc(N5CCCCC5=O)c4)c4ccccc43)[C@H]2C)cc1` gave a composite z-score of 0.242.
As to `COC(=O)[C@]1(CCS(=O)(=O)c2ccccc2)N=C(c2ccc(OCCCO)cc2)O[C@@H]1c1ccccc1N=[N+]=[N-]`, the composite z-score is 0.416.
As to `COC(=O)[C@@]1(Cc2ccccc2)[C@H]2c3cc(C(=O)N4CCCC4)n(CCc4ccccn4)c3C[C@H]2CN1C(=O)c1ccccc1`, the composite z-score was 0.142.
As for `CCCN1C(=O)[C@@]2(Cc3ccccc31)N=C(c1ccc(OCCCO)cc1)O[C@H]2c1ccccc1`, the composite z-score was -0.286.
The value for `COC(=O)[C@@]1(Cc2ccc(F)cc2)[C@H]2c3cc(C(=O)N(C)C)n(Cc4ccc(OC(F)(F)F)cc4)c3C[C@H]2CN1C(=O)c1ccccc1` was 0.18.
